Source: PubChem BioAssay
This is a sample that favours compounds with a hit; in the whole collection about 1.4% have one here.
HNF4A DNA FP – change in binding of human HNF4A to DNA, primary screen, biochemical, fluorescence polarization, FITC-DNA; hit rate 0.3% among 360,000; Hepatocyte nuclear factor 4-alpha (Homo sapiens), P41235; activity change, % at 10 µM; 1 h; in the data active = activity change above about 30%, passing the limit was not always enough
TPT1 inh – Candida albicans TPT1 enzyme inhibitors, primary screen, biochemical, fluorescence polarization. inhibition, % at 5 µM. hit rate 0.81% among 300,000. recombinant caTPT1, FP RNA substrate dephosphorylation. tRNA 2'-phosphotransferase TPT1 (Candida albicans SC5314);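 active = inhibition above the mean of all tested compounds plus 3 SD, set per screening campaign, cut at about 24% in these data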;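 note: plate controls were DMSO alone for no effect and ferristatin control at 100 nM for full effect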
CRFBP-R2 agonist – agonists of CRF-BP/CRF-R2 complex, primary screen, cell-based, HEK293, calcium dye fluorescence, uHTS; hit rate 0.46% among 350,000; CRF-binding protein / CRF receptor 2 complex (human); calcium dye fluorescence (FLIPR); percent of saturating CRF peptide response; activation, % at 13.2 µM;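 active = activation of at least 50%, plus an integration ratio under a set limit after plate pattern correction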;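 note: plate controls were neutral control wells without compound for no effect and CRF at EC100 for full effect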
IDE cell activ – human IDE activators in live cells, primary screen, fluorescence polarization, HEK cells, FAbeta-B substrate; Insulin-degrading enzyme (Homo sapiens), P14735; FAbeta-B cleavage; 0% vehicle, 100% cell-free pure enzyme wells; activation, % at 5.96 µM; hit rate 0.073% among 340,000;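 active = activation above the mean of all tested compounds plus 3 SD, set per screening campaign, cut at about 17% in these data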
Target sequence (P14735 whole entry, looked up): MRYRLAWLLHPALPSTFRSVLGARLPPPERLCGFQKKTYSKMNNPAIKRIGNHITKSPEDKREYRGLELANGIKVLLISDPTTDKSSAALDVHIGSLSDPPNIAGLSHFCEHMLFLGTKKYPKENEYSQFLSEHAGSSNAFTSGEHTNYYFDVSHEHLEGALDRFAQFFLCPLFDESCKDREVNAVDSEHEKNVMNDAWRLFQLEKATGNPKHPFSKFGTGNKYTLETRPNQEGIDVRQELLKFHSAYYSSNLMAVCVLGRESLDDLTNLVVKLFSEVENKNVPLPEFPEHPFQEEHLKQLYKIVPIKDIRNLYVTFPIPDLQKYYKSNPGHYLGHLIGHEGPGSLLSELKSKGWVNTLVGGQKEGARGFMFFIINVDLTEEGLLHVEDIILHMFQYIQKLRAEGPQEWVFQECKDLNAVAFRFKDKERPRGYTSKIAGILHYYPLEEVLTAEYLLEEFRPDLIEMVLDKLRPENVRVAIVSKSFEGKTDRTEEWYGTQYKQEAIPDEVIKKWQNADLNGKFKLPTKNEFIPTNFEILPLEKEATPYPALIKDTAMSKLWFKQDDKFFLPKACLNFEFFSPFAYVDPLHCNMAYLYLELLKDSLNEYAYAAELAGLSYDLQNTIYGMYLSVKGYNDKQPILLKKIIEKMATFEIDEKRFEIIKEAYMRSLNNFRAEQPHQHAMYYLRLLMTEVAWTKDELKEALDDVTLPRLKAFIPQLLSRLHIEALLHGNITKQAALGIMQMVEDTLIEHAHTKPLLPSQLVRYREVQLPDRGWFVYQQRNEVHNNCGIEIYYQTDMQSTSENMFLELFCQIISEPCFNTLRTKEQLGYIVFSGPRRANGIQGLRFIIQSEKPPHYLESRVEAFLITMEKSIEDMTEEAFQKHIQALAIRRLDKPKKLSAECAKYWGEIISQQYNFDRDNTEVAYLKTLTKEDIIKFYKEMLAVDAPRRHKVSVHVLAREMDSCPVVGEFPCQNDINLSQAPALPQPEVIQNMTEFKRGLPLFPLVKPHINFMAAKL
IDE cell inh – human IDE inhibitors in live cells, primary screen, fluorescence polarization, HEK cells, FAbetaB substrate; FAbetaB cleavage; inhibition, % at 5.59 µM; hit rate 0.41% among 320,000; Insulin-degrading enzyme (Homo sapiens), P14735;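 active = percent inhibition above the average of all tested compounds plus 3 SD, set per screening campaign, cut at about 16% in these data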;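 note: IDE supplied by intact live HEK cells; FP after avidin binding of uncleaved biotin substrate so inhibition keeps polarization high; 0% = DMSO wells and 100% = 60 µM reference IDE inhibitor Ii1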
TPT1 inh confirm – Candida albicans TPT1 inhibitors, confirmation, biochemical, fluorescence polarization, triplicate | shares compounds with TPT1 inh | recombinant caTPT1, RNase T1 coupled | inhibition, % at 5 µM | hit rate 74% among 2,400;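 active = inhibition above the primary screen limit, the mean inhibition of all tested compounds plus 3 SD, cut at about 25% in these data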
RNase T1 counter – RNase T1 inhibitors, counter-screen for TPT1 inhibitor project, biochemical, fluorescence polarization; RNase T1 cleavage, 1536-well; hit rate 83% among 2,400; shares compounds with TPT1 inh; inhibition, % at 5 µM;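 active = inhibition above the solvent-only control well mean plus 3 SD, limit set per screening run, cut at about 23% in these data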;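 note: plate controls were DMSO wells with enzyme for no effect and wells without RNase T1 for full effect; inhibitors block cleavage so intact labeled substrate keeps polarization high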
The depositor's hits bear a star; x = not tested or not shown.

SMILES	HNF4A DNA FP	TPT1 inh	CRFBP-R2 agonist	IDE cell activ	IDE cell inh	TPT1 inh confirm	RNase T1 counter
N#C/C(=C\c1ccc(-c2ccccc2)cc1)c1nc(-c2ccco2)cs1	22	61*	9	-4	7	21	28*
O=C(CCNC(=O)c1ccc(Cl)cc1)Nc1ccncc1	-2	-5	0	-2	-7	x	x
O=C(Nc1ccccc1)c1nc[nH]c1C(=O)NCCN(CCNC(=O)c1[nH]cnc1C(=O)Nc1ccccc1)CCNC(=O)c1[nH]cnc1C(=O)Nc1ccccc1	3	x	2	4	1	x	x
Cc1nc2c(OCc3ccc(Cl)cc3)cccn2c1N(C)C(=O)CCC1CCCC1	-1	x	x	x	x	x	x
Oc1c(C=NCc2ccc(F)cc2)[nH]c2ccc(Br)c(Cl)c12	x	54*	x	x	5	97*	104*
CCCc1cc2c(=O)n(NC(=O)c3nn(C)cc3[N+](=O)[O-])c(C)nc2s1	1	57*	0	2	8	4	5
O=C1CSC(=S)N1/N=C/c1cc(Br)c(O)c(Br)c1	158	82*	185*	-171	133*	75*	84*
O=C(O)c1cc(Cl)ccc1-c1ccc(/C=C/c2cc(C(F)(F)F)[nH]c(=O)n2)o1	76	62*	205*	-2	13	85*	91*
CCN1CC2=C(OC(N)=C(C#N)C2c2cccs2)/C(=C\c2cccs2)C1 (configuration not stated)	5	26*	8	-1	9	14	21
O=c1c(/C=C(\O)c2ccc(F)cc2)nc2ccccc2n1-c1ccccc1	20	62*	163*	-2	2	79*	75*
CC(C)c1ccc(/C=C2\Oc3c(ccc(O)c3CN3CCN(C)CC3)C2=O)cc1	5	37*	47	0	7	40*	51*
COc1ccc(-c2ccc3c(N)c(C(=O)c4ccc(OC)c(OC)c4)sc3n2)cc1	21	54*	4	7	8	60*	70*
CCOC(=O)C1=C(C)N=c2s/c(=C/c3ccc(OCC(=O)O)cc3)c(=O)n2C1c1cc(OC)c(OC)c(OC)c1 (configuration not stated)	1	11	-1	-4	7	x	x
COc1ccc(/C=C(\C#N)C(=O)NCc2ccccc2)cc1O	-1	-1	0	-1	0	x	x
O=[N+]([O-])c1ccc(N2N=C(c3ccco3)CC2c2ccccc2)cc1 (configuration not stated)	50*	135*	51*	-10	22*	107*	108*
COCCN=c1scc(-c2ccco2)n1/N=C/c1ccc(O)c(O)c1O	-45	52*	13	-4	8	60*	70*
O=C(NCC(=O)N1CCN(c2ccccc2)CC1)c1ccccc1	6	-3	-1	6	1	x	x
CS(=O)(=O)/C(C#N)=C\c1cnc(S(=O)(=O)c2ccccc2)s1	x	35*	x	x	7	6	12
O=C(CSCc1cccc(F)c1)N1CCN(c2ccccc2)CC1	6	1	-1	-2	4	x	x
CC1CCc2c(sc(Nc3nc4c(F)cccc4s3)c2C(N)=O)C1 (configuration not stated)	37*	48*	13	-4	13	57*	69*
Nc1nonc1C(=O)N/N=C/c1cc(Br)ccc1O	x	33*	56*	x	-6	30*	38*
c1ccc(-n2ncc3c(NCc4ccco4)ncnc32)cc1	1	-3	0	1	-1	x	x
Cc1cc(C)nc(NC(=NCCc2c[nH]c3ccccc23)NC(=O)C(C)(C)C)n1	-1	-1	3	7	11	x	x
CCc1nc2ccc(C(=O)Nc3cccc(NS(C)(=O)=O)c3)cn2c1N(C)Cc1nccn1C	-1	x	x	x	x	x	x
Nc1nc(-c2ccccc2)c(-c2ccccc2)s1	1	-2	0	-3	1	x	x
SMILES	HNF4A DNA FP	TPT1 inh	CRFBP-R2 agonist	IDE cell activ	IDE cell inh	TPT1 inh confirm	RNase T1 counter
CSc1ccc(C2NC(=O)c3c(sc4c3CCN(C)C4)N2)cc1 (configuration not stated)	54	105*	45	-16	11	97*	101*
Oc1c(C=NCc2ccncc2)sc2ccccc12	x	3	4	x	2	x	x
O=C1Nc2ccccc2N(O)N1c1ccc(Cl)cc1	-6	0	1	-3	1	x	x
CC(=O)NC(c1ccccc1)c1nc(-c2ccc3ccccc3c2)cs1 (configuration not stated)	0	x	x	x	x	x	x
COc1ccccc1N(C)S(=O)(=O)c1ccc(C(=O)OCC(=O)N(C(C)C)C(C)C)cc1	6	-3	-1	5	9	x	x
CC(c1nnc(SCC(=O)Nc2ccc3[nH]c(=O)[nH]c3c2)n1Cc1ccccc1)N(C)C (configuration not stated)	2	-3	1	1	1	x	x
CC(=O)Nc1ccc(NC(=O)c2ccco2)cc1	4	-3	2	0	7	x	x
Cc1ccc(-c2cn3nc(-c4ccccc4)c(-c4ccccc4)nc3n2)cc1	-39	68*	13	x	4	71*	75*
O=C(/C=C/c1cn(CC(O)CN2CCCCCC2)c2ccccc12)c1cccs1 (configuration not stated)	23	57*	65*	-4	6	68*	76*
Cc1cc(/C=C2\SC(=S)NC2=O)c(C)n1C	44*	53*	2	-7	6	69*	84*
Cc1ccc(S(=O)(=O)CCC(=O)OCC(=O)N(Cc2ccccc2)C(C)C)cc1	3	1	-2	3	2	x	x
CCN1C=C(Cc2ccc(OC)cc2)C2=C(C1)C(c1ccc(OC)cc1)C(C#N)=C(N)O2 (configuration not stated)	8	44*	2	-5	2	27*	35*
Cc1ccc2c(c1)C1(C(=O)N2C)N2CC3(C)CN1CC(C)(C2)C3=O (configuration not stated)	4	64*	1	2	3	-1	0
Nc1c(C(=O)Nc2ccc(S(=O)(=O)N3CCCC3)cc2)sc2nc3cc4c(cc3cc12)CCC4	5	39*	25	-10	12	25*	34*
O=C(O)C(=O)/C(=C\c1ccc(Cl)cc1)c1ccc2ccccc2n1	13	41*	16	2	6	35*	49*
